# From PubChem BioAssay (NCATS)
# Inconclusive results are not listed. Entries that show only a call come without a potency. A number with no mark means an inactive call. Activity calls are given as the source filed them. Calls follow the shape of the dose curve; as a rule, active = well fitted inhibition curve with a large enough effect; inconclusive = small, poorly fitted or top-dose-only effect; inactive = flat fitted curve, though single readings scatter. *1 amine or outer side, *2 acyl side, *3 side chain or, on linkers, in order; H or OH if unused. Where a SMILES comes first, the peptide text is derived from it. Bridges are numbered along the chain shown (N, C = ends). Side-chain parts run from the residue outwards. [ ]: non-standard residue; d: D form. The star is where a group is joined. X11 = NC1=N[C@@H](O)C[C@H]([C@H](N[*:1])C(=O)[*:2])N1; ΔAla(Z-3-ureido) = NC(=O)N/C=C(\N)C(=O)O; Ethylenediamine = C(CN[*:2])N[*:1]; Hyp = O=C(O)[C@@H]1C[C@@H](O)CN1; Phg = N[C@H](C(=O)O)c1ccccc1; β3hOrn = NCCC[C@H](N)CC(=O)*; Dap = NC[C@H](N)C(=O)O; CO = O=C([*:1])[*:2]; Bn = c1ccc(C*)cc1
# Legend:
# [1] = target: Glutathione peroxidase 1 (Homo sapiens) (UniProt P07203); assay: Primary qHTS Assay for Inhibitors of Recombinant Selenoprotein Glutathione Peroxidase 1 (GPX1) (AID 1845191)
# Outline: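 10 nM GPX1 + cpd, 30 min RT; start w/ 1 mM GSH, 0.5 mM cumene hydroperoxide, 0.5 mM NADPH, 100 nM GR, 0.01% BSA; buffer 50 mM Tris-HCl pH 7.5, 2 mM EDTA, 150 mM NaCl; Fl 340/450, 0 & 15 min.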
# [2] = target: Phospholipid hydroperoxide glutathione peroxidase GPX4 (Homo sapiens) (UniProt P36969); assay: Primary qHTS Assay for Inhibitors of Recombinant Selenoprotein Glutathione Peroxidase 4 (GPX4) (AID 1845192); also: potency is read from the fitted curve at half-maximal effect; as to activity change, negative = inhibition: series mostly up to about 50 µM
# Outline: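 NADPH consumption, followed by fluorescence at 340/450 nm between 0 and 15 min, reports GPX4 activity via coupled glutathione reductase (100 nM). Enzyme 200 nM was pre-exposed to compound 30 min; 0.5 mM cumene hydroperoxide and 1 mM GSH served as substrates.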
# Also: nearly all actives have a fitted effect of over 65% in size.
# Phospholipid hydroperoxide glutathione peroxidase GPX4 (Homo sapiens), sequence (P36969 whole entry, looked up): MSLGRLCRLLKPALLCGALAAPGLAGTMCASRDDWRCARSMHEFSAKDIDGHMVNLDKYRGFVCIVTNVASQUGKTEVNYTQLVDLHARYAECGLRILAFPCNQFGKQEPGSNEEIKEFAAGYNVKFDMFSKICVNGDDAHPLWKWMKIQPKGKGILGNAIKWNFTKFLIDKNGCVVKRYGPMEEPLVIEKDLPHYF
# Glutathione peroxidase 1 (Homo sapiens), sequence (P07203 whole entry, looked up): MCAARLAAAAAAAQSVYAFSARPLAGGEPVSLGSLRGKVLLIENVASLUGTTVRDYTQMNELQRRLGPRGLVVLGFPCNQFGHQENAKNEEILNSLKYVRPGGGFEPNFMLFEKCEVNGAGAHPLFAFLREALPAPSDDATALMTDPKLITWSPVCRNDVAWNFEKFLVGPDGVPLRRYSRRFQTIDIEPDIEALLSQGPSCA
SMILES,Potency [1],Potency [2],"activity change, negative = inhibition [2]","activity, negative = inhibition [1]"
NCCC[C@H](N)CC(=O)N[C@H]1CNC(=O)[C@H]([C@H]2C[C@H](O)N=C(N)N2)NC(=O)/C(=C/NC(N)=O)NC(=O)[C@H](CO)NC(=O)[C@H](CO)NC1=O (β3hOrn-[Dap]SS[ΔAla(Z-3-ureido)][X11]; lactam 1-C),inactive,inactive,,
CO[C@H]1O[C@@H]2O[C@@]3(C)CC[C@H]4[C@H](C)CC[C@@H]([C@@H]1C)[C@@]24OO3,inactive,inactive,,
C[C@@H]1O[C@@H](O[C@@H]2/C=C/C=C/C=C\C=C\C[C@H](C)OC(=O)/C=C/[C@H]3O[C@@H]3C[C@H](O)C[C@]3(O)C[C@@H](O)[C@@H](C(=O)O)[C@H](C2)O3)[C@H](O)[C@H](N)[C@@H]1O,inactive,,-18.7% [at 9.73 µM],
CC1(C)S[C@@H]2[C@H](NC(=O)[C@H](NC(=O)N3CCNC3=O)c3ccccc3)C(=O)N2C1C(=O)O (some centres undefined),inactive,inactive,,
NC(=O)C1CCCN1C(=O)C(Cc1cnc[nH]1)NC(=O)C1CCC(=O)N1 (centres undefined),inactive,inactive,,
COC(=S)NCCn1c([N+](=O)[O-])cnc1C,inactive,inactive,,
OB1OCc2cc(F)ccc21,inactive,inactive,,
O=C(O[C@H]1C[N+]2(CCCOc3ccccc3)CCC1CC2)C(O)(c1cccs1)c1cccs1,inactive,inactive,,
CCCCC(=O)O[C@]1(C(=O)COC(C)=O)CC[C@H]2[C@@H]3CCC4=CC(=O)C=C[C@]4(C)[C@H]3[C@@H](O)C[C@@]21C,inactive,inactive,,
CCCCC(C)(O)CC=C[C@H]1[C@H](O)CC(=O)[C@H]1CCCCCCC(=O)OC (some centres undefined),inactive,inactive,,
O=[N+]([O-])c1ccc(/C=C/c2cccc(CO)n2)o1,inactive,inactive,,
CCC(=O)NC[C@@H]1C[C@H]1c1cccc2c1CCO2,inactive,inactive,,
CCC1OC(=O)[C@H](C)C(=O)[C@H](C)[C@@H](OC2O[C@H](C)C[C@H](N(C)C)[C@H]2O)[C@](C)(OC)C[C@@H](C)C(=O)[C@@H](C)[C@@H]2N(CCCCn3cnc(-c4cccnc4)c3)C(=O)O[C@]12C (some centres undefined),inactive,inactive,,
CCCCC(CC)COC(=O)c1ccc(Nc2nc(Nc3ccc(C(=O)OCC(CC)CCCC)cc3)nc(Nc3ccc(C(=O)OCC(CC)CCCC)cc3)n2)cc1 (centres undefined),inactive,inactive,,
CSCC[C@H](N)C(=O)O,inactive,inactive,,
O=P(O)(O)OC1C(OP(=O)(O)O)C(OP(=O)(O)O)C(OP(=O)(O)O)C(OP(=O)(O)O)C1OP(=O)(O)O (centres undefined),inactive,inactive,,
O=C(OC1C(OC(=O)c2cccnc2)C(OC(=O)c2cccnc2)C(OC(=O)c2cccnc2)C(OC(=O)c2cccnc2)C1OC(=O)c1cccnc1)c1cccnc1 (centres undefined),inactive,inactive,,
CCC(=O)OCC(=O)[C@]1(OC(=O)CC)[C@H](C)C[C@H]2[C@H]3[C@H]([C@@H](O)C[C@@]21C)[C@@]1(C)C=CC(=O)C=C1C[C@H]3Cl,inactive,inactive,,
O=C1CCC(C(=O)O)N1 (centres undefined),inactive,inactive,,

SMILES,Potency [1],Potency [2],"activity change, negative = inhibition [2]","activity, negative = inhibition [1]"
CCCCC(F)(F)C1(O)CCC2C(CC(=O)C2CCCCCCC(=O)O)O1 (centres undefined),inactive,inactive,,
O=C(OC1C[C@@H]2CC3C[C@@H](C1)N2CC3=O)c1c[nH]c2ccccc12 (some centres undefined),inactive,inactive,,
CN(C)CC(=O)O,inactive,inactive,,
O=C(O)C(O)[C@H](O)[C@H](O)[C@H](O)[C@H](O)CO (some centres undefined),inactive,inactive,,
OC[C@H]1O[C@H](O[C@H]2[C@H](O)[C@@H](O)[C@H](O)O[C@@H]2CO)[C@H](O)[C@@H](O)[C@@H]1O,inactive,inactive,,
OC[C@H]1O[C@H](O)[C@H](O)[C@@H](O)[C@@H]1O,inactive,inactive,,
CC(=O)OCC(=O)[C@@]1(O)[C@H](C)C[C@H]2[C@@H]3C[C@H](F)C4=CC(=O)C=C[C@]4(C)[C@@]3(F)[C@@H](O)C[C@@]21C,inactive,inactive,,
CNc1ncc(-c2ccc3c(=O)c(C(=O)O)cn(C4CC4)c3c2C)cc1C,inactive,inactive,,
CC(=O)OC1CCC2(C)C(=CCC3C2CCC2(C)C(c4cccnc4)=CCC32)C1 (centres undefined),inactive,inactive,,
COc1ccc(CC(C)(C)NC[C@H](O)c2cc(O)cc3c2OCC(=O)N3)cc1,inactive,inactive,,
CCOc1ccc(Cc2cc([C@@]34OC[C@@](CO)(O3)[C@@H](O)[C@H](O)[C@H]4O)ccc2Cl)cc1,inactive,inactive,,
CN[C@@H]1[C@@H](O[C@H]2O[C@H](CO)[C@@H](N)[C@H](O)[C@H]2O)O[C@H]2C[C@@H](N)[C@H](O[C@H]3[C@H](O)[C@@H](O)[C@H](N)C[C@@H]3N)O[C@@H]2[C@@H]1O,inactive,inactive,,
NCCCC[C@@H]1NC(=O)[C@@H](Cc2c[nH]c3ccccc23)NC(=O)[C@H](c2ccccc2)NC(=O)[C@@H]2C[C@@H](OC(=O)NCCN)CN2C(=O)[C@H](Cc2ccccc2)NC(=O)[C@H](Cc2ccc(OCc3ccccc3)cc2)NC1=O (cyclo([Hyp]([CO-Ethylenediamine])[Phg][dW]KY(Bn)F)),inactive,inactive,,
C=C1CC[C@H](O)C/C1=C\C=C1/CCC[C@]2(C)[C@@H]([C@H](C)CC[C@H](O)C(C)(C)O)CC[C@@H]12,inactive,14.1 µM (active),,
CC[C@@H]1CCN[C@H](C(=O)N[C@@H]([C@H]2O[C@H](SC)[C@H](O)[C@@H](O)[C@H]2O)[C@H](C)Cl)C1,inactive,inactive,,
CCC(=C(CC)c1ccc(OP(=O)(O)O)cc1)c1ccc(OP(=O)(O)O)cc1,,,1.61% [at 0.409 µM],1.38% [at 0.4 µM]
COc1cc2c(cc1OC)[C@H]1C[C@@H](OC(=O)[C@@H](N)C(C)C)[C@H](CC(C)C)CN1CC2,inactive,inactive,,
Clc1ccc(CCCOCCCN2CCCCC2)cc1,inactive,inactive,,
